# According to the supplement of paper PMC4022240:
# ± gives the standard deviation.
# T1: HaloTag-ATRX ADD domain (163-292)
# T1 chain: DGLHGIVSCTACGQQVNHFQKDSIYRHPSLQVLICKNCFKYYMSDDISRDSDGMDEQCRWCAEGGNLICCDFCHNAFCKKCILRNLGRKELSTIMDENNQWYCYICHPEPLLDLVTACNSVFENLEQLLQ
# Columns and labels:
# Assay in all cases: peptide microarray binding signal (635 nm), min-max normalized on array (fraction of array maximum); higher = stronger binding
# [1] = biological target: T1, HaloTag-ATRX ADD domain (163-292)
# How it was run: (§1)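 Two probe formats were used for 1 h at 4°C: biotin-labelled HaloTag reader fusions (10 nM to 1 μM) with streptavidin-Alexa Fluor 647, and rabbit histone antibodies (1:10,000 to 1:2,000) with anti-rabbit Alexa 647. Both were applied to nitrocellulose arrays of histone 13-mer peptide–cellulose conjugates printed in triplicate with a Cy3 tracer and blocked overnight at 4°C. Signal was read at 635 nm and misprints at 532 nm on an Axon GenePix 4000B. Binding signal is expressed as the triplicate-spot mean intensity, min-max scaled for each library.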
# [2] = biological target: HaloTag-ING2 PHD (mouse Ing2 200-280)
# How it was run: as §1
# [3] = biological target: anti-H3K4me3 antibody ab8580
# How it was run: as §1
# [4] = biological target: anti-H3K9me3 antibody ab8898
# How it was run: as §1
# [5] = peptide region: H3 11-23, peptide modifications: H3R17me2a, binder concentration: 1:2,000 dilution
# [6] = peptide region: H3 11-23, peptide modifications: H3R17me2a, binder concentration: 1:10,000 dilution
# [7] = peptide region: H3 11-23, peptide modifications: H3R17me2s H3K18ac, binder concentration: 1:2,000 dilution
# [8] = peptide region: H3 11-23, peptide modifications: H3R17me2s H3K18ac, binder concentration: 1:10,000 dilution
# [9] = peptide region: H3 11-23, peptide modifications: H3R17me2a H3K18me3, binder concentration: 1:2,000 dilution
# [10] = peptide region: H3 11-23, peptide modifications: H3R17me2a H3K18me3, binder concentration: 1:10,000 dilution
# [11] = peptide region: H3 11-23, peptide modifications: H3R17me2a H3K18me1, binder concentration: 1:2,000 dilution
# [12] = peptide region: H3 11-23, peptide modifications: H3R17me2a H3K18me1, binder concentration: 1:10,000 dilution
# [13] = peptide region: H3 11-23, peptide modifications: H3R17me2a H3K18me2, binder concentration: 1:2,000 dilution
# [14] = peptide region: H3 11-23, peptide modifications: H3R17me2a H3K18me2, binder concentration: 1:10,000 dilution
# [15] = peptide region: H3 11-23, peptide modifications: H3R17me2s H3K18me2, binder concentration: 1:2,000 dilution
# [16] = peptide region: H3 11-23, peptide modifications: H3R17me2s H3K18me2, binder concentration: 1:10,000 dilution
# [17] = peptide region: H3 11-23, peptide modifications: H3R17me2s H3K18me1, binder concentration: 1:2,000 dilution
# [18] = peptide region: H3 11-23, peptide modifications: H3R17me2s H3K18me1, binder concentration: 1:10,000 dilution
# [19] = peptide region: H3 20-32, binder concentration: 1:2,000 dilution
# [20] = peptide region: H3 20-32, binder concentration: 1:10,000 dilution
# [21] = peptide region: H3 11-23, peptide modifications: H3R17me2s H3K18me3, binder concentration: 1:2,000 dilution
# [22] = peptide region: H3 11-23, peptide modifications: H3R17me2s H3K18me3, binder concentration: 1:10,000 dilution
# [23] = peptide region: H3 11-23, peptide modifications: H3R17me2s, binder concentration: 1:2,000 dilution
# [24] = peptide region: H3 11-23, peptide modifications: H3R17me2s, binder concentration: 1:10,000 dilution
binder,measurement,setting,value
TGGKAPRKQLATK [H3 11-23 T G G K A P Rme2a K Q L A T K],peptide microarray binding signal,"[1]; peptide region: H3 11-23, peptide modifications: H3R17me2a, binder concentration: 50 nM",0.0047 ± 0.00017
same,peptide microarray binding signal,"[1]; peptide region: H3 11-23, peptide modifications: H3R17me2a, binder concentration: 500 nM",0.00767 ± 0.00072
same,peptide microarray binding signal,"[2]; peptide region: H3 11-23, peptide modifications: H3R17me2a, binder concentration: 10 nM",0.00328 ± 9.3e-05
same,peptide microarray binding signal,"[2]; peptide region: H3 11-23, peptide modifications: H3R17me2a, binder concentration: 100 nM",0.00921 ± 0.0033
same,peptide microarray binding signal,[3]; [5],0.001001 ± 8.5e-06
same,peptide microarray binding signal,[3]; [6],0.000742
same,peptide microarray binding signal,[4]; [5],0.00116 ± 7.7e-05
same,peptide microarray binding signal,[4]; [6],0.00156 ± 3e-05
TGGKAPRKQLATK [H3 11-23 T G G K A P Rme2s Kac Q L A T K],peptide microarray binding signal,"[1]; peptide region: H3 11-23, peptide modifications: H3R17me2s H3K18ac, binder concentration: 50 nM",0.00658 ± 0.00084
same,peptide microarray binding signal,"[1]; peptide region: H3 11-23, peptide modifications: H3R17me2s H3K18ac, binder concentration: 500 nM",0.0081 ± 0.0003
same,peptide microarray binding signal,"[2]; peptide region: H3 11-23, peptide modifications: H3R17me2s H3K18ac, binder concentration: 10 nM",0.00776 ± 0.00012
same,peptide microarray binding signal,"[2]; peptide region: H3 11-23, peptide modifications: H3R17me2s H3K18ac, binder concentration: 100 nM",0.0133 ± 0.00095
same,peptide microarray binding signal,[3]; [7],0.00415 ± 0.00025
same,peptide microarray binding signal,[3]; [8],0.00468 ± 0.00016
same,peptide microarray binding signal,[4]; [7],0.00156 ± 4.6e-05
same,peptide microarray binding signal,[4]; [8],0.001441 ± 1.4e-05
TGGKAPRKQLATK [H3 11-23 T G G K A P Rme2a Kme3 Q L A T K],peptide microarray binding signal,"[1]; peptide region: H3 11-23, peptide modifications: H3R17me2a H3K18me3, binder concentration: 50 nM",0.0133 ± 0.00073
same,peptide microarray binding signal,"[1]; peptide region: H3 11-23, peptide modifications: H3R17me2a H3K18me3, binder concentration: 500 nM",0.0186 ± 0.0037
same,peptide microarray binding signal,"[2]; peptide region: H3 11-23, peptide modifications: H3R17me2a H3K18me3, binder concentration: 10 nM",0.0148 ± 0.0037
same,peptide microarray binding signal,"[2]; peptide region: H3 11-23, peptide modifications: H3R17me2a H3K18me3, binder concentration: 100 nM",0.0224 ± 0.0093
same,peptide microarray binding signal,[3]; [9],0.284 ± 0.098
same,peptide microarray binding signal,[3]; [10],0.305 ± 0.1
same,peptide microarray binding signal,[4]; [9],0.0475 ± 0.015
same,peptide microarray binding signal,[4]; [10],0.0213 ± 0.0043
TGGKAPRKQLATK [H3 11-23 T G G K A P Rme2a Kme Q L A T K],peptide microarray binding signal,"[1]; peptide region: H3 11-23, peptide modifications: H3R17me2a H3K18me1, binder concentration: 50 nM",0.0073 ± 0.00016
same,peptide microarray binding signal,"[1]; peptide region: H3 11-23, peptide modifications: H3R17me2a H3K18me1, binder concentration: 500 nM",0.0126 ± 0.0004
same,peptide microarray binding signal,"[2]; peptide region: H3 11-23, peptide modifications: H3R17me2a H3K18me1, binder concentration: 10 nM",0.00949 ± 0.00068
same,peptide microarray binding signal,"[2]; peptide region: H3 11-23, peptide modifications: H3R17me2a H3K18me1, binder concentration: 100 nM",0.0322 ± 0.008
same,peptide microarray binding signal,[3]; [11],0.00823 ± 0.0013
same,peptide microarray binding signal,[3]; [12],0.00496 ± 0.00085
same,peptide microarray binding signal,[4]; [11],0.00281 ± 0.00028
same,peptide microarray binding signal,[4]; [12],0.00173 ± 1.7e-05
TGGKAPRKQLATK [H3 11-23 T G G K A P Rme2a Kme2 Q L A T K],peptide microarray binding signal,"[1]; peptide region: H3 11-23, peptide modifications: H3R17me2a H3K18me2, binder concentration: 50 nM",0.00937 ± 0.0035
same,peptide microarray binding signal,"[1]; peptide region: H3 11-23, peptide modifications: H3R17me2a H3K18me2, binder concentration: 500 nM",0.011 ± 0.00034
same,peptide microarray binding signal,"[2]; peptide region: H3 11-23, peptide modifications: H3R17me2a H3K18me2, binder concentration: 10 nM",0.0112 ± 0.0018
same,peptide microarray binding signal,"[2]; peptide region: H3 11-23, peptide modifications: H3R17me2a H3K18me2, binder concentration: 100 nM",0.0143 ± 0.00077
same,peptide microarray binding signal,[3]; [13],0.00423 ± 0.00094
same,peptide microarray binding signal,[3]; [14],0.0032 ± 0.00019
same,peptide microarray binding signal,[4]; [13],0.00186 ± 6.1e-05
same,peptide microarray binding signal,[4]; [14],0.001787 ± 1.7e-05
TGGKAPRKQLATK [H3 11-23 T G G K A P Rme2s Kme2 Q L A T K],peptide microarray binding signal,"[1]; peptide region: H3 11-23, peptide modifications: H3R17me2s H3K18me2, binder concentration: 50 nM",0.00549 ± 0.0002
same,peptide microarray binding signal,"[1]; peptide region: H3 11-23, peptide modifications: H3R17me2s H3K18me2, binder concentration: 500 nM",0.0107 ± 0.00094
same,peptide microarray binding signal,"[2]; peptide region: H3 11-23, peptide modifications: H3R17me2s H3K18me2, binder concentration: 10 nM",0.0163 ± 0.0016
same,peptide microarray binding signal,"[2]; peptide region: H3 11-23, peptide modifications: H3R17me2s H3K18me2, binder concentration: 100 nM",0.0188 ± 0.0013
same,peptide microarray binding signal,[3]; [15],0.02 ± 0.0013
same,peptide microarray binding signal,[3]; [16],0.0106 ± 0.0017
same,peptide microarray binding signal,[4]; [15],0.00296 ± 0.00028
same,peptide microarray binding signal,[4]; [16],0.00259 ± 6.1e-05
TGGKAPRKQLATK [H3 11-23 T G G K A P Rme2s Kme Q L A T K],peptide microarray binding signal,"[1]; peptide region: H3 11-23, peptide modifications: H3R17me2s H3K18me1, binder concentration: 50 nM",0.00755 ± 0.00027
same,peptide microarray binding signal,"[1]; peptide region: H3 11-23, peptide modifications: H3R17me2s H3K18me1, binder concentration: 500 nM",0.00986 ± 0.00028
same,peptide microarray binding signal,"[2]; peptide region: H3 11-23, peptide modifications: H3R17me2s H3K18me1, binder concentration: 10 nM",0.0187 ± 0.00059
same,peptide microarray binding signal,"[2]; peptide region: H3 11-23, peptide modifications: H3R17me2s H3K18me1, binder concentration: 100 nM",0.0288 ± 0.002
same,peptide microarray binding signal,[3]; [17],0.0153 ± 0.0029
same,peptide microarray binding signal,[3]; [18],0.0127 ± 0.0012
same,peptide microarray binding signal,[4]; [17],0.00368 ± 0.00012
same,peptide microarray binding signal,[4]; [18],0.00254 ± 3.9e-05
LATKAARKSAPAT [H3 20-32 L A T K A A R K S A P A T],peptide microarray binding signal,"[1]; peptide region: H3 20-32, binder concentration: 50 nM",0.00505 ± 0.00047
same,peptide microarray binding signal,"[1]; peptide region: H3 20-32, binder concentration: 500 nM",0.00533 ± 9e-05
same,peptide microarray binding signal,"[2]; peptide region: H3 20-32, binder concentration: 10 nM",0.00806 ± 9.3e-05
same,peptide microarray binding signal,"[2]; peptide region: H3 20-32, binder concentration: 100 nM",0.0106 ± 0.00016
same,peptide microarray binding signal,[3]; [19],0.00249 ± 7e-05
same,peptide microarray binding signal,[3]; [20],0.00262 ± 4e-05
same,peptide microarray binding signal,[4]; [19],0.000982 ± 2.1e-05
same,peptide microarray binding signal,[4]; [20],0.00167
TGGKAPRKQLATK [H3 11-23 T G G K A P Rme2s Kme3 Q L A T K],peptide microarray binding signal,"[1]; peptide region: H3 11-23, peptide modifications: H3R17me2s H3K18me3, binder concentration: 50 nM",0.00476 ± 0.00011
same,peptide microarray binding signal,"[1]; peptide region: H3 11-23, peptide modifications: H3R17me2s H3K18me3, binder concentration: 500 nM",0.00814 ± 0.00026
same,peptide microarray binding signal,"[2]; peptide region: H3 11-23, peptide modifications: H3R17me2s H3K18me3, binder concentration: 10 nM",0.0107 ± 0.0017
same,peptide microarray binding signal,"[2]; peptide region: H3 11-23, peptide modifications: H3R17me2s H3K18me3, binder concentration: 100 nM",0.0204 ± 0.0049
same,peptide microarray binding signal,[3]; [21],0.0681 ± 0.028
same,peptide microarray binding signal,[3]; [22],0.0469 ± 0.0085
same,peptide microarray binding signal,[4]; [21],0.0662 ± 0.01
same,peptide microarray binding signal,[4]; [22],0.0267 ± 0.0059
TGGKAPRKQLATK [H3 11-23 T G G K A P Rme2s K Q L A T K],peptide microarray binding signal,"[1]; peptide region: H3 11-23, peptide modifications: H3R17me2s, binder concentration: 50 nM",0.00332 ± 8.4e-05
same,peptide microarray binding signal,"[1]; peptide region: H3 11-23, peptide modifications: H3R17me2s, binder concentration: 500 nM",0.00543 ± 0.00073
same,peptide microarray binding signal,"[2]; peptide region: H3 11-23, peptide modifications: H3R17me2s, binder concentration: 10 nM",0.003163 ± 1.7e-05
same,peptide microarray binding signal,"[2]; peptide region: H3 11-23, peptide modifications: H3R17me2s, binder concentration: 100 nM",0.00411 ± 0.00034
same,peptide microarray binding signal,[3]; [23],0.001 ± 5.2e-05
same,peptide microarray binding signal,[3]; [24],0.00108
same,peptide microarray binding signal,[4]; [23],0.00128 ± 0.00017
same,peptide microarray binding signal,[4]; [24],0.0011 ± 4e-05
